# Reference: the supplement of paper PMC8728848
# The full list was thinned out, with the strongest signals kept by preference.
# B1: Cohesin-hDECTIN-1 (Homo sapiens) (protein)
# chain: LDITSHHHHHHDDLDAVRIKVDTVNAKPGDTVRIPVRFSGIPSKGIANCDFVYSYDPNVLEIIEIEPGDIIVDPNPDKSFDTAVYPDRKIIVFLFAEDSGTGAYAITKDGVFATIVAKVKEGAPNGLSVIKFVEVGGFANNDLVEQKTQFFDGGVNVGDTTEPATPTTPVTTPTTTDDLDAASSSPCPPNWIIYEKSCYLFSMSLNSWDGSKRQCWQLGSNLLKIDSSNELGFIVKQVSSQPDNSFWIGLSRPQTEVPWLWEDGSTFSSNLFQIRTTATQENPSPNCVWIHVSVIYDQLCSVPSYSICEKKFM
# Columns and labels:
# Test in all cases: glycan array binding signal (z-score within array); higher = stronger binding
# Conditions in all cases: glycan notation: IUPAC condensed, linker removed
# [1] = biological target: Fuc(a1-2)Gal(b1-3)GalNAc(b1-3)Gal
# Method in brief: (§1)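 Arrays were curated from the Consortium for Functional Glycomics database, 3228 in total, and kept only where the protein sequence was available. Binding is expressed as a within-array Z-score. This score was averaged across arrays of the same protein sequence at different concentrations or buffers and across linkers, and negative values can be read as non-binding.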
# [2] = biological target: Fuc(a1-2)Gal(b1-4)Glc
# Method in brief: as §1
# [3] = biological target: Fuc(a1-2)Gal(b1-4)GlcNAc(b1-3)GalNAc
# Method in brief: as §1
# [4] = biological target: Fuc(a1-2)Gal(b1-4)GlcNAc(b1-6)GalNAc
# Method in brief: as §1
# [5] = biological target: Fuc(a1-2)Gal6S(b1-3)GlcNAc6S
# Method in brief: as §1
# [6] = biological target: Fuc(a1-2)[Gal(a1-3)]Gal(b1-4)GlcNAc
# Method in brief: as §1
# [7] = biological target: Fuc(a1-2)[Gal(a1-3)]Gal(b1-4)GlcNAc(b1-2)Man(a1-3)[Fuc(a1-2)[Gal(a1-3)]Gal(b1-4)GlcNAc(b1-2)Man(a1-6)]Man(b1-4)GlcNAc(b1-4)[Fuc(a1-6)]GlcNAc
# Method in brief: as §1
# [8] = biological target: Fuc(a1-2)[GalNAc(a1-3)]Gal(b1-3)GalNAc(a1-3)[Fuc(a1-2)]Gal(b1-4)GlcNAc
# Method in brief: as §1
# [9] = biological target: Fuc(a1-2)[GalNAc(a1-3)]Gal(b1-3)GlcNAc(b1-2)Man(a1-3)[Fuc(a1-2)[GalNAc(a1-3)]Gal(b1-3)GlcNAc(b1-2)Man(a1-6)]Man(b1-4)GlcNAc(b1-4)[Fuc(a1-6)]GlcNAc
# Method in brief: as §1
# [10] = biological target: Fuc(a1-2)[GalNAc(a1-3)]Gal(b1-4)GlcNAc(b1-6)GalNAc
# Method in brief: as §1
# [11] = biological target: Fuc(a1-2)[GalNAc(a1-3)]Gal(b1-4)[Fuc(a1-3)]GlcNAc
# Method in brief: as §1
# [12] = biological target: Fuc(a1-2)[GalNAc(a1-4)]Gal(b1-4)GlcNAc
# Method in brief: as §1
# [13] = biological target: Fuc(a1-2)[GalNAc(b1-3)]Gal
# Method in brief: as §1
# [14] = biological target: Fuc(a1-3)[Gal(b1-4)]GlcNAc(b1-2)Man(a1-3)[Fuc(a1-3)[Gal(b1-4)]GlcNAc(b1-2)Man(a1-6)]Man(b1-4)GlcNAc(b1-4)[Fuc(a1-6)]GlcNAc
# Method in brief: as §1
# [15] = biological target: Gal(a1-3)Gal(b1-3)GlcNAc
# Method in brief: as §1
# [16] = biological target: Gal(a1-3)Gal(b1-3)GlcNAc(b1-2)Man(a1-3)[Gal(a1-3)Gal(b1-3)GlcNAc(b1-2)Man(a1-6)]Man(b1-4)GlcNAc(b1-4)GlcNAc
# Method in brief: as §1
# [17] = biological target: Gal(a1-3)Gal(b1-3)GlcNAc(b1-6)GalNAc
# Method in brief: as §1
# [18] = biological target: Gal(a1-3)Gal(b1-4)GlcNAc(b1-6)GalNAc
# Method in brief: as §1
# [19] = biological target: Gal(b1-3)GlcNAc(b1-6)GalNAc
# Method in brief: as §1
# [20] = biological target: Gal(b1-3)GlcNAc(b1-6)[Gal(b1-3)]GalNAc
# Method in brief: as §1
# [21] = biological target: Gal(b1-3)[Fuc(a1-4)]GlcNAc
# Method in brief: as §1
# [22] = biological target: Gal6S(b1-3)GlcNAc6S
# Method in brief: as §1
# [23] = biological target: GalNAc(a1-3)Gal
# Method in brief: as §1
# [24] = biological target: GalNAc(b1-3)Gal
# Method in brief: as §1
# [25] = biological target: GalNAc(b1-3)Gal(a1-6)Gal(b1-4)Glc
# Method in brief: as §1
# [26] = biological target: GalNAc(b1-3)GlcNAc
# Method in brief: as §1
# [27] = biological target: GalNAc(b1-4)GlcNAc(b1-2)Man(a1-3)[GalNAc(b1-4)GlcNAc(b1-2)Man(a1-6)]Man(b1-4)GlcNAc(b1-4)GlcNAc
# Method in brief: as §1
# [28] = biological target: GalNAc6S(b1-4)GlcNAc
# Method in brief: as §1
# [29] = biological target: GlcNAc(a1-4)Gal(b1-4)GlcNAc(b1-3)Gal(b1-4)GlcNAc
# Method in brief: as §1
# [30] = biological target: GlcNAc(b1-2)[GlcNAc(b1-4)]Man(a1-3)[GlcNAc(b1-4)][GlcNAc(b1-2)[GlcNAc(b1-6)]Man(a1-6)]Man(b1-4)GlcNAc(b1-4)[Fuc(a1-6)]GlcNAc
# Method in brief: as §1
# [31] = biological target: Kdn(a2-6)Gal(b1-4)GlcNAc
# Method in brief: as §1
# [32] = biological target: Man(a1-2)Man(a1-2)Man(a1-6)[Man(a1-3)]Man
# Method in brief: as §1
# [33] = biological target: Man(a1-2)Man(a1-3)[Man(a1-2)Man(a1-6)]Man
# Method in brief: as §1
# [34] = biological target: Man(a1-3)[Man(a1-6)]Man(a1-6)[Man(a1-3)]Man
# Method in brief: as §1
# [35] = biological target: Man(a1-3)[Man(a1-6)]Man(b1-4)GlcNAc(b1-4)GlcNAc
# Method in brief: as §1
# [36] = biological target: Neu5Ac(a2-3)Gal(b1-3)GlcNAc(b1-4)Gal(b1-4)Glc
# Method in brief: as §1
# [37] = biological target: Neu5Ac(a2-3)Gal(b1-4)GlcNAc(b1-3)Gal(b1-4)GlcNAc(b1-3)Gal(b1-4)GlcNAc(b1-2)Man(a1-3)[Neu5Ac(a2-3)Gal(b1-4)GlcNAc(b1-3)Gal(b1-4)GlcNAc(b1-3)Gal(b1-4)GlcNAc(b1-2)Man(a1-6)]GalNAc
# Method in brief: as §1
# [38] = biological target: Neu5Ac(a2-3)Gal(b1-4)GlcNAc(b1-3)[Neu5Ac(a2-3)Gal(b1-4)GlcNAc(b1-6)]GalNAc
# Method in brief: as §1
# [39] = biological target: Neu5Ac(a2-6)Gal(b1-4)GlcNAc(b1-2)Man(a1-6)[Gal(b1-4)GlcNAc(b1-2)Man(a1-3)]Man(b1-4)GlcNAc(b1-4)GlcNAc
# Method in brief: as §1
# [40] = biological target: Neu5Ac(a2-8)Neu5Ac(a2-8)Neu5Ac(a2-3)Gal(b1-4)Glc
# Method in brief: as §1
# [41] = biological target: Neu5Gc(a2-8)Neu5Gc(a2-3)Gal(b1-4)GlcNAc(b1-3)Gal(b1-4)GlcNAc
# Method in brief: as §1
binder,measurement,setting,value
B1,glycan array binding signal (z-score),[1],1.86
same,glycan array binding signal (z-score),[2],-0.162
same,glycan array binding signal (z-score),[3],-0.382
same,glycan array binding signal (z-score),[4],2.93
same,glycan array binding signal (z-score),[5],0.18
same,glycan array binding signal (z-score),[6],-0.206
same,glycan array binding signal (z-score),[7],-0.435
same,glycan array binding signal (z-score),[8],-0.177
same,glycan array binding signal (z-score),[9],-0.305
same,glycan array binding signal (z-score),[10],6.29
same,glycan array binding signal (z-score),[11],-0.149
same,glycan array binding signal (z-score),[12],4.25
same,glycan array binding signal (z-score),[13],4.83
same,glycan array binding signal (z-score),[14],-0.51
same,glycan array binding signal (z-score),[15],4.04
same,glycan array binding signal (z-score),[16],0.993
same,glycan array binding signal (z-score),[17],7.58
same,glycan array binding signal (z-score),[18],5.86
same,glycan array binding signal (z-score),[19],6.01
same,glycan array binding signal (z-score),[20],-0.299
same,glycan array binding signal (z-score),[21],-0.306
same,glycan array binding signal (z-score),[22],1.2
same,glycan array binding signal (z-score),[23],2.65
same,glycan array binding signal (z-score),[24],5.2
same,glycan array binding signal (z-score),[25],4.68
same,glycan array binding signal (z-score),[26],3.33
same,glycan array binding signal (z-score),[27],0.004
same,glycan array binding signal (z-score),[28],4.98
same,glycan array binding signal (z-score),[29],-0.476
same,glycan array binding signal (z-score),[30],-0.586
same,glycan array binding signal (z-score),[31],-0.471
same,glycan array binding signal (z-score),[32],-0.33
same,glycan array binding signal (z-score),[33],-0.432
same,glycan array binding signal (z-score),[34],-0.272
same,glycan array binding signal (z-score),[35],-0.44
same,glycan array binding signal (z-score),[36],-0.22
same,glycan array binding signal (z-score),[37],-0.295
same,glycan array binding signal (z-score),[38],-0.163
same,glycan array binding signal (z-score),[39],-0.561
same,glycan array binding signal (z-score),[40],-0.569
same,glycan array binding signal (z-score),[41],-0.091
